Reference: PubChem BioAssay (NCATS)
Inconclusive results are not listed. A number with no mark means an inactive call. Activity calls are given as the source filed them. Calls come from the whole dose curve; as a rule, active = well fitted inhibition curve with a large enough effect; inconclusive = small, poorly fitted or top-dose-only effect; inactive = flat fitted curve, though single readings scatter.

biological target: Calcium and integrin-binding protein 1 (Homo sapiens) (UniProt Q99828); assay: Primary qHTS for Identification of Calcium Integrin Binding Protein 1 (CIB1) Competitor (AID 1508620); conditions: CIB1-GST / FITC-alphaIIb peptide fluorescence polarization; series mostly up to 57.7 µM; activity change, negative = inhibition: at the top concentration;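 note: GST tagged CIB1 binding a fluorescein labelled alphaIIb integrin peptide tracer; top concentration of the series differs between compounds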
Outline: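 Fluorescence polarization competition: CIB1-GST (1 uM final) preincubated with compound 15 min at room temperature, then FITC-labeled alphaIIb peptide (100 nM final) added for another 15 min. Polarization read at Ex 480/Em 540.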
% is set by controls: 0 for no effect and ±100 for the full control effect.

Chain of Calcium and integrin-binding protein 1 (Homo sapiens) (Q99828 whole entry, looked up): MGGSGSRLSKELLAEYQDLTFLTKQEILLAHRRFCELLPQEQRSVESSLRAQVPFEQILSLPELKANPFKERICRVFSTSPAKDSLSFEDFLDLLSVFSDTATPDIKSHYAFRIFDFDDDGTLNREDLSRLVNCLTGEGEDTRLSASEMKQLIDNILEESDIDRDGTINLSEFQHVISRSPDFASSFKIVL

| SMILES | activity change, negative = inhibition | Potency |
| --- | --- | --- |
| O=c1ccn(C2OC(CO)C(O)C2O)c(=O)[nH]1 (centres undefined) | -2.52% [at 114 µM] | – |
| CC(=O)N[C@H]1[C@H](O[C@H]2CC[C@@]3(C)C(CC[C@]4(C)C3CC=C3C5CC(C)(C)CC[C@]5(C(=O)O)[C@H](O[C@@H]5O[C@H](CO)[C@@H](O)[C@H](O)[C@H]5O)C[C@]34C)C2(C)C)O[C@H](CO[C@@H]2OC[C@H](O)[C@H](O)[C@H]2O[C@@H]2OC[C@@H](O)[C@H](O)[C@H]2O)[C@@H](O)[C@@H]1O (some centres undefined) | 3.59% [at 30.2 µM] | – |
| CC1(C)CC[C@]2(C(=O)O)CC[C@]3(C)C(=CCC4[C@@]5(C)CC[C@H](O[C@@H]6O[C@H](C(=O)O)[C@@H](O)[C@H](O)[C@H]6O)C(C)(CO)C5CC[C@]43C)C2C1 (some centres undefined) | -5.54% [at 30.2 µM] | – |
| C=C(C)C1CC2(CO)C(=CC1=O)CCC(O)C2C (centres undefined) | -3.41% [at 114 µM] | – |
| CC(=O)O[C@@H]1C[C@]2(C)[C@@]3(CCC4[C@@]5(C)CC[C@H](O[C@@H]6O[C@H](C(=O)O)[C@@H](O)[C@H](O[C@@H]7O[C@H](CO)[C@H](O)[C@H](O)[C@H]7O[C@@H]7O[C@@H](C)[C@H](O)[C@@H](O)[C@H]7O[C@@H]7OC[C@](O)(CO)[C@H]7O)[C@H]6O[C@@H]6O[C@H](CO)[C@H](O)[C@H](O)[C@H]6O)C(C)(C)C5CC[C@]42C)O[C@@H](O)[C@]12C3CC(C)(C)[C@@H](OC(=O)/C=C/c1ccc(O)c(O)c1)[C@@H]2OC(=O)/C=C/c1ccccc1 (some centres undefined) | 2.91% [at 12.4 µM] | – |
| CC(=O)OC[C@@]12[C@@H](OC(C)=O)C[C@@H](C)[C@](C)([C@@H]3C[C@H]4C=CO[C@H]4O3)[C@H]1CCC[C@]21CO1 | 2.02% | – |
| COC(=O)C1=CO[C@@H](O[C@@H]2O[C@H](CO)[C@@H](O)[C@H](O)[C@H]2O)[C@@H]2[C@@H](C(=O)OC)[C@@H](O)C(O)[C@H]12 (some centres undefined) | 4.84% | – |
| O=C(O)C[C@H](O)C[C@H](O)/C=C/c1c(C2CC2)nc2ccccc2c1-c1ccc(F)cc1 | -7.65% [at 114 µM] | – |
| C=C1[C@@H]2CC[C@@]3(C)[C@H](c4ccoc4)OC(=O)C[C@]13O[C@H]1CC(=O)C(C)(C)[C@H](CC(=O)OC)[C@]12C | 0.208% | – |
| CC1CC(O)C2(C)C(C(=O)O)=CCCC2C1(C)CCc1ccoc1 (centres undefined) | -3.55% | – |
| CCn1nnnc1NCc1ccc(C(C)C)cc1 | 1.25% [at 114 µM] | – |
| CCNC(=O)CCC/C=C\C[C@@H]1[C@@H](/C=C/C(O)CCc2ccccc2)[C@@H](O)C[C@@H]1O (some centres undefined) | -0.263% [at 114 µM] | – |
| OC[C@H]1O[C@@H](OC(CCCCc2ccc(O)cc2)CCc2ccc(O)cc2)[C@H](O[C@@H]2OC[C@](O)(CO)[C@H]2O)[C@@H](O)[C@@H]1O (some centres undefined) | 0.0925% [at 30.2 µM] | – |
| CC1=CC(=O)OC(C)(CC(C)(O)C(=O)O)C1 (centres undefined) | 1.71% [at 114 µM] | – |
| COc1cc(C(O)C(CO)Oc2ccc(CCCO[C@@H]3O[C@@H](C)[C@H](O)[C@@H](O)[C@H]3O)cc2OC)ccc1O (some centres undefined) | -3.14% | – |
| COCC(=O)N1CCc2cc(-c3csc(NC(=O)c4cc(OC)cc(OC)c4)n3)ccc21 | 1.99% [at 114 µM] | – |
| C=CC1(C)CC(O)C2(CCC3C(C)(C(=O)O)CCCC3(C)C2=O)C1 (centres undefined) | -1.71% | – |
| C=CC1C(O[C@@H]2O[C@H](CO)[C@@H](O)[C@H](O)[C@H]2O)OC=C(C(=O)OC)C1CC(=O)O (some centres undefined) | -2.29% | – |
| CCn1c2ccccc2c2cc(CNC)ccc21 | – | inactive |
| COc1cc(O[C@@H]2O[C@H](CO)[C@@H](O)[C@H](O)[C@H]2O)c(CCC(=O)OC[C@H]2O[C@@H](Oc3cc(OC)c(C4OC(=O)C(C)(O)C4O)cc3CCC(=O)O)[C@H](O)[C@@H](O)[C@@H]2O)cc1C1OC(=O)C(C)(O)C1O (some centres undefined) | 0.801% [at 30.2 µM] | – |

| SMILES | activity change, negative = inhibition | Potency |
| --- | --- | --- |
| CC1(C)OC(=O)C(OCC2CC2)=C1c1ccc(S(C)(=O)=O)cc1 | -2.36% [at 114 µM] | – |
| CC(C)CC(=O)OC[C@H]1O[C@@](COC(=O)CC(C)C)(O[C@H]2O[C@H](CO)[C@@H](O)[C@H](O)[C@H]2O)[C@@H](OC(=O)CC(C)C)[C@@H]1OC(=O)CC(C)C | 2.44% [at 30.2 µM] | – |
| NC(=O)Nc1cc(-c2ccc(CN3CCOCC3)c(F)c2)sc1C(=O)N[C@H]1CCCNC1 | 4.07% [at 114 µM] | – |
| CC(=O)OC[C@]12[C@H](OC(C)=O)C(=O)[C@@H]3[C@@H](OC(C)=O)[C@@]14O[C@@]3(C)COC(=O)c1cccnc1[C@@H](C)[C@H](C)C(=O)O[C@@H]([C@H](OC(C)=O)[C@@H]2OC(C)=O)[C@]4(C)O | -2.6% [at 30.2 µM] | – |
| CC1(C)CC2C(O)C3=C(CC(C)(O)C2C1)C(=O)OC3O (centres undefined) | -2.85% [at 114 µM] | – |
| Cc1cc(O)c(C(C)C)cc1O[C@@H]1O[C@H](CO)[C@@H](O)[C@H](O)[C@H]1O | -0.575% | – |
| C/C(=C/CCC(CO)C1CCC2(C)C3CCC4C(C)(C)C(OC5OC(CO)C(O)C(O)C5O)CC(O)C45CC35CCC12C)COC1OC(CO)C(O)C(O)C1O (centres undefined) | 1.34% [at 30.2 µM] | – |
| CC(=O)NC(C(=O)OC1CCC(C)(C)C2CC=C3C(=O)OCC3(O)C12C)C(C)C (centres undefined) | 2.2% | – |
| COc1cc(COC2OC(CO)C(O)C(O)C2O)cc(OC)c1O (centres undefined) | 0.42% | – |
| CC(NCc1ccc(OCc2cccc(F)c2)cc1)C(N)=O (centres undefined) | 6.6% [at 114 µM] | – |
| CC(C)C1=CCC(C)(O)C(OC2OC(CO)C(O)C(O)C2O)C1 (centres undefined) | -10.2% | – |
| CC1=C(CC(=O)O)c2cc(F)ccc2C1=Cc1ccc(S(C)(=O)=O)cc1 | 0.596% [at 114 µM] | – |
| O=C1N(CC2CCCCN2)CCN1c1ccccc1 (centres undefined) | 3.76% [at 114 µM] | – |
| CC(C)C1=CC2=CCC3[C@](C)(CCC[C@@]3(C)C(=O)O)C2CC1=O (some centres undefined) | 0.262% | – |
| COc1cc(CCc2ccccc2)c(C(=O)O)c2c1CC(C(C)(C)O)O2 (centres undefined) | -3.57% | – |
| COc1c(OC2OC(CO)C(O)C(O)C2O)ccc(O)c1C(=O)OCc1ccccc1O[C@@H]1O[C@H](CO)[C@@H](O)[C@H](O)[C@H]1O (some centres undefined) | 1% [at 30.2 µM] | – |
| CCc1cc2c(=O)c(-c3nc4ccccc4s3)coc2c(CN2CCCCC2)c1O | 0.939% | – |
| Cn1ccnc1CCOC(c1cc2nccc(C(=O)O)c2[nH]1)c1ccccc1Cl (centres undefined) | -8.52% [at 114 µM] | – |
| O=C(/C=C/c1ccc(O)cc1)OC[C@H]1O[C@@H](OC(=O)/C=C/c2ccccc2)[C@H](O)[C@@H](O)[C@@H]1O | -4.35% | – |
